GoLoco inh red – inhibitors of human Gai1-RGS12 GoLoco interaction (red fluorophore). P63096. Gai1:RGS12 GoLoco peptide FP, rhodamine, 10 min. Potency, µM (titrated, usually from 61.6 µM), without a hit: at the highest dose activity, negative = inhibition, actives largely listed as inhibitors. hit rate 0.44% among 230,000; active = well fitted inhibition curve with a large enough effect, not every such curve was filed as active; inactive = no such curve, though single readings can be large or run the other way; also: % is scaled to controls: 0 for no effect and ±100 for the full control effect; nearly all actives have a fitted effect of over 30% in size
Apoferritin bind – binds horse apoferritin like a general anesthetic. AID 485281. Potency, µM (highest dose often 77.5 µM), for the others: at the top dose activity change, negative = displacement, actives largely listed as inhibitors. apoferritin/1-aminoanthracene competitive binding, fluorescence. hit rate 0.074% among 350,000; also: % is scaled to controls: 0 for no effect and ±100 for the full control effect; nearly all actives have a fitted effect of over 20% in size
Target sequence (P02791 2-175 limits assumed): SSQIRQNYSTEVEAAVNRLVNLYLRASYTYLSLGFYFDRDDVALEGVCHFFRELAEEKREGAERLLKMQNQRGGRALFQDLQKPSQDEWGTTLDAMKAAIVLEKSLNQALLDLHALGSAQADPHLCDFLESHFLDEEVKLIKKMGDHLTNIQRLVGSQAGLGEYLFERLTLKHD
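Horse-spleen apoferritin (10 uM) in 50% saturated 1-aminoanthracene in PBS was incubated 10 min at room temperature with compound. Fluorescence (ex 380, em 535 nm) was normalized to free and bound 1-AMA, with concentration-response fitted by a four-parameter Hill equation.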
TR SRC2 fluor cs – counter-screen for TRb-SRC2 inhibitors: fluorescence interference. TRb/SRC2 Texas Red total fluorescence interference. Potency, µM (top dose mostly 106 µM), for the others: top-dose fluorescence change, negative = quenching. hit rate 0.29% among 280,000; active = well fitted curve in either direction with a large enough effect; inconclusive = small, poorly fitted or top-dose-only effect; also: % is scaled to controls: 0 for no effect and ±100 for the full control effect
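Flags fluorescent or light-absorbing compounds by total fluorescence, S + 2P, at 555 nm excitation and 632 nm emission. Mixture: 20 nM Texas Red SRC2 peptide, 0.6 uM human TRb LBD, 1 uM T3, 5% DMSO; compound exposure 5 h at ambient temperature.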
ERG-DNA inh – inhibitors of human ERG Ets domain-DNA interaction. fluorescence polarization, His-ERG Ets domain / labelled DNA. AID 624246. Potency, µM (doses to about 76.9 µM), for inactives: top-dose FP activity, negative = inhibition, hits mostly inhibitors. hit rate 0.028% among 370,000. P11308; active = well fitted inhibition curve with a large enough effect in the polarisation, with a control signal flat; inconclusive = small, poorly fitted or top-dose-only effect, or effect the other way, or a change in a side signal; inactive = no such curve, though single readings can be large or run the other way; the % refers to the polarisation;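 also: polarization taken with two DNA probes labelled with fluorescein and Texas red; % of control where 0% means no effect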
Target sequence (P11308 whole entry, looked up, the tested form may be a part): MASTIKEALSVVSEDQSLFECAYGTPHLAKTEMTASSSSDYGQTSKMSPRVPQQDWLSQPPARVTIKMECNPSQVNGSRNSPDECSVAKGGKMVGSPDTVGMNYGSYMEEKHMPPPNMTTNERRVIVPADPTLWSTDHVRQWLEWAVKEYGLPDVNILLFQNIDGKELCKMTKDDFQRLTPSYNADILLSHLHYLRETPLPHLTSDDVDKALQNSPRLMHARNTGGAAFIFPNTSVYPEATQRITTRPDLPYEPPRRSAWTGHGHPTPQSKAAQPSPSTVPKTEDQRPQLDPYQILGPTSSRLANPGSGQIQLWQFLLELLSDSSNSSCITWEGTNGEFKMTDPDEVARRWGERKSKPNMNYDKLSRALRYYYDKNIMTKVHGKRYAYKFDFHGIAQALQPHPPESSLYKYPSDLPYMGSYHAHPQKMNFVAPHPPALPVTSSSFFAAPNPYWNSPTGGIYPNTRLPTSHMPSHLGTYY
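His-tagged ERG Ets domain (1 uM in the protein solution; 300mM KCl, 50mM Tris-HCl, 1mM EDTA, 1mM DTT, pH 7.5) received compound, then a probe mix of 5 nM fluorescein-DNA and 100nM Texas-615-DNA. Fluorescence polarization was read for both dyes.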
TRb-SRC2 inh – inhibitors of human thyroid hormone receptor beta-SRC2 interaction | Potency, µM (highest dose often 106 µM), without a hit: top-dose activity change, negative = inhibition, actives largely listed as inhibitors | P10828 | TRbeta-SRC2 peptide binding, fluorescence polarization; receptor liganded with 1 µM T3 | hit rate 0.065% among 280,000 | AID 1469;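 also: plate controls were bound peptide for no effect and peptide without receptor for full effect; nearly all actives have a fitted effect of over 50% in size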
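Binding of a 20-amino-acid Texas Red SRC2 peptide (20 nM) to TRb ligand-binding domain (0.6 uM) with agonist T3 at 1 uM was followed by fluorescence polarization after a 5 hr room-temperature incubation.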
Active calls of the source: *; i = inactive; ? = inconclusive; . = no result given; ! = not active in a repeat; [ ] = another dose, or the depositor's remark. A selection: hits, their analogues and other compounds. The true share with any hit is near 0.44%. Unless noted, calls follow the shape of the dose curve; as a rule, active = well fitted curve in the direction sought with a large enough effect; inconclusive = small, poorly fitted or top-dose-only effect, or another doubt; inactive = no such curve, though single readings can be large; an effect the other way counts as inactive or inconclusive. Potency is read from the fitted curve at half-maximal effect.

SMILES	GoLoco inh red	Apoferritin bind	TR SRC2 fluor cs	ERG-DNA inh	TRb-SRC2 inh
O=C(NO)c1ccccc1	28.2µM*	.	-4.3%	.	9.5%
Cc1cc2cc(CNC(=O)c3cccs3)ccc2n1C	1.2%	-9.6%	-1.9%	17.8µM*	4.0%
CCN(CC(=O)Nc1cc(Cl)ccc1C)C(=O)C1CC(=O)N(Cc2ccccc2)C1 (centres undefined)	.	.	.	-4.8%	.
O=S(=O)(Nc1cccc2cccnc12)c1ccc(Br)cc1	.	-13.1%	-0.7%	.	-3.0%
CC[C@H](C)[C@H](NC(=O)[C@H](C)NC(=O)CNC(=O)[C@H](CCCCN)NC(=O)[C@H](CC(N)=O)NC(=O)[C@H](CO)NC(=O)CN)C(=O)N[C@H](C(=O)NCC(=O)N[C@@H](CC(C)C)C(=O)N[C@@H](CCSC)C(=O)O)[C@@H](C)CC	.	-7.0%	5.2%	.	5.6%
C/C(N)=C(/C#N)C(=O)COC(=O)C1CCC(C(C)(C)C)CC1 (centres undefined)	-6.8%	35.5µM*	-0.4%	8.4%	-2.4%
O=C1c2ccc(O)c(O)c2C(=O)c2c(O)ccc(O)c21	-25.3%	-7.9%	44.7µM*[fluorescent]	.	25.1µM*
CCN(CC)c1ccc(C=C2C(=O)OC(c3ccccc3)OC2=O)cc1 (centres undefined)	3.2%	-14.7%	-1.4%	34.8%	0.3%
CN(C)C(=O)Nc1ccc(Oc2ccc(Cl)cc2)cc1	.	-23.5%	-3.5%	.	-8.4%
O=C(O)c1cccc2cccc(-c3c4ccc(=O)c(O)c-4oc4c(O)c(O)ccc34)c12	.	.	.	3.6%	.
CSCC[C@H](NC(=O)c1ccc(NC[C@@H](N)CS)cc1-c1ccccc1)C(=O)O	.	-13.1%	-1.6%	.	6.1%
Cc1cc(-c2ccc(N=Nc3cc(S(=O)(=O)O)c4ccccc4c3N)c(C)c2)ccc1N=Nc1cc(S(=O)(=O)O)c2ccccc2c1N	124.6%	.	?	.	?
Cc1noc(C)c1-c1nccc(NCc2ccccc2)n1	7.08µM*	.	.	.	.
CCc1ccc2occ(CC(=O)Nc3c(C(=O)Nc4ccc(C)cc4)oc4ccccc34)c2c1	.	0.0%	1122µM*[quencher]	1.3%	-24.4%[53 µM]
CC[C@H](C)[C@H](NC(=O)[C@H](Cc1ccc(O)cc1)NC(=O)[C@@H](NC(=O)[C@@H](N)CCCN=C(N)N)C(C)C)C(=O)N[C@@H](Cc1cnc[nH]1)C(=O)N1CCC[C@H]1C(=O)N[C@@H](Cc1ccccc1)C(=O)O	.	0.3%	-4.2%	.	1.4%
COC(=O)c1ccc(/C=N/OCC(=O)NC2CCCC(C)C2C)cc1 (centres undefined)	-9.6%	11.2µM*	-3.3%	2.5%	1.5%
OCC1OC([S-])[C@H](O)C(O)C1O.[Au+] (some centres undefined)	-8.5%	-3.0%	12.6µM*[quencher]	.	?
COc1ccc2cc(C(N)=O)c(=Nc3ccccc3)oc2c1	1.3%	-3.8%	-2.6%	4.3%	0.7%
Cc1ccc(S(=O)(=O)O[C@H]2CC(C(C)(C)C)CC[C@@H]2c2ccccc2)cc1 (some centres undefined)	4.6%[14.2 µM]	.	.	.	.
COc1ccc(-c2nnc3n2N=C(c2ccc(OC)c(OC)c2)CS3)cc1	.	-4.2%	-3.3%	.	1.8%
CNC(=O)c1ccccc1	2.3%	.	-0.7%	.	2.6%
COC(=O)CCC(=O)OC1(C)C(=O)C=C2C=C(C3CC3)N(CC3CC3)C=C2C1=O (centres undefined)	-4.4%[14.2 µM]	-0.9%	0.8%[11.2 µM]	-9.8%	4.0%[11.2 µM]
Cc1ccc2cccc(NC(=O)COc3cc(C)c(Cl)c(C)c3)c2n1	.	-1.9%	3.0%	0.3%	6.1%
CCOC(=O)[C@H](CCc1ccccc1)N[C@@H](C)C(=O)N1[C@H](C(=O)O)C[C@H]2CCC[C@@H]21	8.91µM*	-0.6%[29.3 µM]	-1.2%	.	4.1%
Nc1ccc(N2CCN(c3ccc(F)cc3)CC2)cc1	4.3%	-7.9%	-1.9%	2.9%	1.1%
SMILES	GoLoco inh red	Apoferritin bind	TR SRC2 fluor cs	ERG-DNA inh	TRb-SRC2 inh
Cc1ccc2c(c1)N(C)/C(=C/c1cccc[n+]1CCO)S2	.	-9.0%	.	26.9%	.
COc1cccc(CNc2ccc3c(c2)ncn3C)c1OC	.	-7.4%	0.0089µM*[quencher]	3.2%	-4.8%
CC(C)=CCC/C(C)=C/CC/C(C)=C/CC/C(C)=C/C(=O)O	.	?	2.8%	.	3.6%
COc1ccc(OCCC(=O)NC2=NCCS2)cc1	4.2%	3.3%	1.6%	0.9%	-6.0%
CC1=CC2=C(OC1N(C)C)c1cccc3cccc(c13)C2=O (centres undefined)	17.8µM*	4.4%	20.9%	5.6%	39.8µM*
COc1cccc(CNC(=O)Cn2nc(-c3ccc(Cl)cc3)ccc2=O)c1	4.5%	6.31µM*!	-1.1%	4.8%	5.3%
CCN(C/C=C/C#CC(C)(C)C)Cc1cccc(OCc2cc(-c3ccsc3)cs2)c1	.	72.5%	13.6%	.	0.5%
CC1CCN(S(=O)(=O)c2ccc3c(c2)CCN3C(=O)Nc2ccc(Br)cc2)CC1	.	-8.4%	-0.9%	-5.9%	5.0%
COCCn1c(SCCCC(=O)c2ccc(Br)cc2)nnc1-c1ccncc1	-9.9%	-15.8%	0.4%	2.0%	-4.9%
CCN(CC)c1ccc(/C=C/C(=O)C2C(=O)C=C(C)OC2=O)cc1 (centres undefined)	i	-11.3%	31.6µM*[fluorescent]	135.4%	?
COc1cccc(CNC(=O)CN2C(=O)CCCc3ccccc32)c1OC	.	31.4%	20µM*[quencher]	-6.9%	-8.6%
Cc1ccccc1CSCc1nc2ccccc2[nH]1	16.6%	-9.0%	1.12µM*[quencher]	11.8%	-14.5%[53 µM]
COc1ccccc1NC(=O)CC1C(=O)NCCN1C(=O)Nc1ccccc1 (centres undefined)	2.8%	-6.6%	2.9%	2.3%	4.9%
N=C(N)c1ccc(/C=C\c2ccc(C(=N)N)cc2)cc1	7.6%[14.2 µM]	.	.	.	.
CCC1OC23CCCCC2C(C#N)(C(=N)O3)C1(C#N)C#N (centres undefined)	35.5µM*	207.4%	2.0%	-6.6%	-1.8%
O=C(CNC(=O)c1ccc(Cl)cc1)OCC(=O)c1ccccc1	.	?	.	8.9%	.
CC1C2(C)OC(=N)C(C#N)(C(C)O2)C1(C#N)C#N (centres undefined)	25.1µM*	160.3%	20.7%	?	?
O=S(=O)(c1ccc2nc(-c3ccco3)c(-c3ccco3)nc2c1)N1CCOCC1	-0.4%	3.1%	6.31µM*[quencher]	0.4%	-9.3%
COC(=O)COc1ccc(S(=O)(=O)NCCC2=CCCCC2)cc1C	2.9%	5.62µM*	0.6%	-13.6%	-5.0%
N#CCCCS(=O)(=O)c1nnnn1-c1ccc(F)cc1Br	5.8%	.	-2.2%	.	6.5%
Cc1ccc(NC(=O)CN2C(=O)N/C(=C/c3ccco3)C2=O)cc1	17.2%	-12.5%	50.1µM*[quencher]	-8.6%	10.6%
Cc1ccc(S(=O)(=O)C/N=C(/NC(=S)N(c2ccccc2)c2ccccc2)c2ccccc2)cc1	-2.4%	14.1µM*	-0.3%	.	-26.6%
CCCCNc1c2c3c(cccc3n(C)c1=O)C(=O)c1ccccc1-2	14.1µM*	-12.4%	6.6%	?	-15.3%
COCCn1c(=O)c(-c2cccc(C#N)c2)nc2cnc(N3CCOCC3)nc21	20µM*	.	.	.	.
CCCCc1nc2c(c3c1C[C@H](C)OC3)CN(S(=O)(=O)c1ccc(C#N)cc1)CC2	0.8%[14.2 µM]	.	-4.5%[11.2 µM]	.	-2.1%[11.2 µM]

From PubChem BioAssay
